Results published in ChEMBL document CHEMBL1201862, “PubChem BioAssay data set” (2004).
Out of some 55,000 sequences screened, about 2,600 (4.7%) were called active. No stated cut-off is given here; in the data, active = GI50 up to about 1.1 µM and inactive = higher. The list is a sample of the results. Entries with a potency or affinity are not part of this list.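 All cell lines were grown in 96-well plates and treated with compound for 48 hours. Abbreviation: GI50, concentration required for 50% inhibition of growth.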

test system: OVCAR-4; assay: NCI tumour cell line growth inhibition, 48 h

Substance | GI50 [µM]
[Bis(aminomethyl)tetramethylenesilane]dichloropaltinum(II), CHEMBL2146205 | 59.8
[Bis(aminomethyl)tetramethylenesilane]tetrachloropaltinum(IV), CHEMBL2146189 | 19
CISPLATIN, CHEMBL11359 | 1.49
[Bis(aminomethyl)pentamethylenesilane]dichloropaltinum(II), CHEMBL2146202 | 5.46
cis-Bis[[(trimethylsilyl)methyl]amino]tetrachloroplatinum(IV), CHEMBL2146191 | 5.53
[Bis(aminomethyl)pentamethylenesilane]tetrachloropaltinum(IV), CHEMBL2146204 | 18.6
[Bis(aminomethyl)dimethylsilane]tetrachloroplatinum(IV), CHEMBL2146190 | 18.8
[Bis(aminomethyl)dimethylsilane]dichloroplatinum (II), CHEMBL2146201 | 45.8
[Bis(aminomethyl)ethylmethylsilane]tetrachloroplatinum(IV), CHEMBL2146192 | 10
mu-(1,7-nanodiamine-N,N')bis-(cis-aminedichloroplatimum (II)), CHEMBL2146215 | 40.8
[Bis(aminomethyl)diethylsilane]tetrachloroplatinum(IV), CHEMBL2146203 | 14.7
